TGFb inhibitor: inhibitors of TGF-b signaling | HepG2 CAGA-GFP TGF-b/SMAD3 reporter, GFP fluorescence, 18 h; TGF-beta stimulated, 500 pg/mL final | Potency, µM (highest dose often 46.1 µM), for inactives: at the highest dose activity, negative = inhibition, hits mostly inhibitors | 1.2% of 410,000 active; also: potency is read from the fitted curve at half-maximal effect; % is scaled to controls: 0 for no effect and ±100 for the full control effect; nearly all actives have a fitted effect of over 65% in size
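Cell-based qHTS in HEPG2 carrying a CAGA-GFP Smad reporter; compounds added before 500 pg/mL final TGF-beta, 18 h incubation at 37 degrees C, GFP fluorescence quantified per cell by imaging cytometry.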
ATXN2 expr inh: reduces ATXN2 reporter expression in HEK-293 cells; HEK-293 ATXN2-luciferase reporter, luminescence, 24 h; Potency, µM (highest dose often 57 µM), without a hit: top-dose activity change, negative = inhibition, hits mostly inhibitors; 0.72% of 360,000 active; AID 1745845; also: potency is read from the fitted curve at half-maximal effect; % is scaled to controls: 0 for no effect and ±100 for the full control effect; nearly all actives have a fitted effect of over 55% in size
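ATXN2-luciferase reporter cells (luciferase flanked by upstream and downstream ATXN2 gene portions) were treated 24 h at 37 °C with compounds at up to 57 uM. SteadyGlo luminescence gave expression; GF-AFC fluorescence gave viability.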
ATXN viability: viability counter-screen for ATXN expression inhibitors. S2 cells (HEK-293 line with an ATXN2-luciferase reporter) viability, CellTiter-Fluor protease fluorescence, 24 h. 0.49% of 400,000 active. AID 651635. Potency, µM (highest dose often 56.7 µM), hits mostly cytotoxic; also: potency is read from the fitted curve at half-maximal effect; nearly all actives have a fitted effect of over 40% in size
HepG2 viability: kills HepG2 cells in TGF-b inhibitor counter-screen. HepG2 CAGA-GFP viability, ATP luminescence, 18 h. Potency, µM (doses to about 46.1 µM), for the others: at the top dose activity change, negative = cytotoxicity, hits mostly cytotoxic. 0.76% of 410,000 active. AID 588856; also: potency is read from the fitted curve at half-maximal effect
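HepG2 CAGA-GFP cells (1000/well, DMEM with 1% FBS) received compound, then TGF-beta at 500 pg/mL final, and were incubated 18 hours at 37 degrees C. Viability was read by CellTiter-Glo luminescence. Media-only wells were set as complete cell-killing and DMSO as no toxicity.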
LDHA block: LDHA (human) enzyme inhibition; P00338; purified LDHA, NADH/diaphorase-resazurin fluorescence; active compounds read low; activity change, % (values are at about 110 or 230 µM); 0.15% of 480,000 active; AID 1347041; in the data active = activity change below about -30%; inconclusive = mostly about -25% to -30%;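 also: plate controls were DMSO wells for no effect and wells without enzyme for full effect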
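Remaining NADH was detected by diaphorase (0.133 mg/mL) converting 37 µM resazurin to fluorescent resorufin, read at 0 and 20 minutes. The preceding 5-minute room-temperature reaction used 2 nM LDHA, 0.2 mM sodium pyruvate and 0.06 mM NADH at pH 7.4.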
mIDH1 inhibitor: human IDH1 R132H inhibition. O75874. IDH1-R132H enzyme, NADPH consumption, diaphorase/resazurin fluorescence. Potency, µM (highest dose often 76.6 µM), without a hit: at the highest dose activity change, negative = inhibition, most hits filed as inhibitors. 0.093% of 390,000 active; also: potency is read from the fitted curve at half-maximal effect; % is scaled to controls: 0 for no effect and ±100 for the full control effect; nearly all actives have a fitted effect of over 65% in size
Target sequence (O75874 whole entry R132H, stated change not applied): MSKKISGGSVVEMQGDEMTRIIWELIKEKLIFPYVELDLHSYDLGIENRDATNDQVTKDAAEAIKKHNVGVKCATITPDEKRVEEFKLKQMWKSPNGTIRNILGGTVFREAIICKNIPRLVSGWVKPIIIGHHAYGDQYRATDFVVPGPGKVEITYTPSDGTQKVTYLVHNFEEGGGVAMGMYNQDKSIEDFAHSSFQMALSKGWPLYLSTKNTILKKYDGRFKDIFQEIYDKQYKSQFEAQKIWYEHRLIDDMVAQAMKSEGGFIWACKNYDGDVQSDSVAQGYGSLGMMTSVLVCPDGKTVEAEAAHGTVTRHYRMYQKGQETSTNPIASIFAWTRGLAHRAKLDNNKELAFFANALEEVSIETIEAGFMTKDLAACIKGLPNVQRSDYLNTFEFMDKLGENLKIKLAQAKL
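IDH1-R132H (0.5 ug/mL dispensed) in pH 7.5 Tris buffer was preincubated 30 min with compound, then given a substrate mix of 0.016 mM NADPH and 2 mM alpha-KG for 80 min at room temperature; remaining NADPH was read by diaphorase/resazurin fluorescence.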
* hit, by the source's call; i = inactive; ? = inconclusive; · = not tested or not shown; ! = a repeat was not active; [ ] = another dose, or the depositor's remark. This is a sample that favours compounds with a hit; in the whole collection about 2.2% have one here. Unless noted, calls follow the shape of the dose curve; as a rule, active = well fitted curve in the direction sought with a large enough effect; inconclusive = small, poorly fitted or top-dose-only effect, or another doubt; inactive = no such curve, though single readings can be large; an effect the other way counts as inactive or inconclusive.

SMILES	TGFb inhibitor	ATXN2 expr inh	ATXN viability	HepG2 viability	LDHA block	mIDH1 inhibitor
COc1ccc(-c2nnc(Sc3nc4ccccc4o3)c3ccccc23)cc1	13µM*	-3%	i	13µM*	-10	2%
Cc1ccc(Nc2nc(Oc3ccc(OCc4ccccc4)nn3)nc(N3CCOCC3)n2)cc1	-3%	-22%	i	-28%	0	1%
CCOc1cc(/C=N/N=C/c2ccc(O)c(OCC)c2)ccc1O	-10%	-4%	i	-13%	0	-10%
COc1cc(/C=C/[N+](=O)[O-])ccc1OCc1cccc(C(=O)O)c1	?	28µM*	?	-40%	11	10%
CCCCCCN1C[C@@H](n2cc(C3CC3)nn2)[C@H](O)C[C@@H]1c1ccc(C)cc1	?	?	20µM*	-119%	-9	10%
c1ccc2c(Nc3nc(N4CCOCC4)c4ccccc4n3)cccc2c1	25µM*	?	i	-39%	8	-5%
O=C(CN1C(=O)c2ccccc2S1(=O)=O)c1ccccc1F	-13%	7.9µM*	i	5%	-1	-7%
O=c1cc(N2CCN(Cc3ccccc3)CC2)[nH]c(=O)n1-c1ccc(Br)cc1	-1%	-9%	i	-9%	-8	-5%
CCN(CC)C(=O)Cn1cc(C(=O)C(=O)N(CC)C2CCCCC2)c2ccccc21	-2%	-5%	i	10%	-9	6%
CCOC(=O)Cn1nnnc1C(C(C)C)N(Cc1cc2c(C)cc(C)cc2[nH]c1=O)C1CCCC1 (configuration not stated)	11%	?	?	3%	0	2%
C=C[C@@H]1c2cc(C)ccc2N(S(=O)(=O)c2ccc(C)cc2)[C@H](c2ccc(OC(C)=O)cc2)C1(C#N)C#N	?	25µM*	?	6.3µM*!	-5	-8%
CC1CCCC(NC(=O)C(c2ccccc2)N(C)C)C1 (configuration not stated)	·	·	·	·	-9	·
Cc1cccc2sc(N(Cc3cccnc3)C(=O)Cc3ccccc3)nc12	13µM*	·	·	-21%	2	-1%
CC(C)(C)OC(=O)NCc1ccc(CNC(=O)c2nc[nH]c2C(=O)NCc2ccc(CNC(=O)OC(C)(C)C)cc2)cc1	-28%	-21%	i	-3%	-1	-11%
COc1cc(-c2cn(S(=O)(=O)c3cccc4nsnc34)nc2N)cc(OC)c1OC	20%	16%	i	-15%	-8	-1%
O=C(NCc1ccccn1)[C@@H]1CCCN1C(=O)[C@@H]1CCCN1C(=O)c1cccs1	·	-19%	i	·	1	·
Cc1ccc(Sc2c(C)nn(C(=O)C3CC3)c2C)cc1	7%	-6%	i	16%	-5	7%
O=C(NCC(c1ccco1)N1CCCCC1)c1ccc([N+](=O)[O-])s1 (configuration not stated)	16µM*	?	i	-63%	0	11%
Cc1ccc(O)c2ncccc12	·	16µM*	?	·	·	·
C=CCn1cc(C(=O)OC)c(=O)c2cc(S(=O)(=O)N(CC)CC)ccc21	0%	8%	i	2%	3	0%
O=C(CN1CCN(S(=O)(=O)c2cccc(Br)c2)CC1)NCCc1cccs1	-30%	-5%	i	-5%	2	0%
CCCCCC(=O)N(Cc1ccccc1)c1c(N)n(CCOC)c(=O)[nH]c1=O	-4%	1%	i	2%	-3	8%
O=C(Nc1ccc(Cl)cc1)C(=O)Nc1cccc(S(=O)(=O)NC2=NCCC2)c1	·	·	·	·	8	·
O=C(CCc1ncc(-c2ccc(F)cc2F)o1)NCC(c1ccccc1)N1CCCC1 (configuration not stated)	·	·	·	·	0	·
CCCC[C@@H](CN[C@H](C)CNC)NCC1CCC(C(C)(C)C)CC1 (some centres not stated)	?	35µM*	32µM*	18µM*	-4	-2%[38.3 µM]
SMILES	TGFb inhibitor	ATXN2 expr inh	ATXN viability	HepG2 viability	LDHA block	mIDH1 inhibitor
O=C1c2cccc(-c3ccc(C(F)(F)F)cc3)c2C2CCCCN12 (configuration not stated)	?	-6%	?	-22%	1	·
O=C(N/N=C/c1cc(Br)ccc1O)c1ccncc1	?	2.8µM*	i	-43%	0	-2%
CN(C)c1ccc(/C=C2\NC(=O)NC2=O)cc1	-1%	·	·	-2%	-3	·
COc1ccc(SC[C@H](C)CN2CC[C@H](NC(=O)OCc3ccccc3)CCC2=O)cc1	-18%	-25%	i	-20%	6	6%
CN1CCCC(n2nc(Cc3ccc(Cl)cc3)c3ccccc3c2=O)CC1 (configuration not stated)	-1%	35µM*!	32µM*!	-41%	-8	-8%
O=c1c(Br)ccc(Br)cc1Br	1.6µM*	6µM*	7.5µM*	4µM*	15	?
O=C(/C=C/c1c(F)cccc1Cl)c1ccc(F)cc1	?	-13%	i	16µM*	0	5%
O=C(NCC1(O)CCCCC1)C1CCC(=O)N(CCc2ccccc2)C1 (configuration not stated)	-1%	-3%	i	-37%	-6	1%
O=C(/C=C/c1ccccc1)Nc1ncn[nH]1	10µM*	?	?	-31%	1	5%
C#CCOc1c(Cl)cc(/C=N/NC(N)=S)cc1OCC	0%	-19%	i	16%	-5	-20%
NC(Cc1ccc(Cl)cc1)c1csc(Nc2cc(Oc3ccccc3)ncn2)n1 (configuration not stated)	?	-21%	·	-114%	-12	·
CCN1CCC(N(Cc2ccc(F)cc2)C(=O)Nc2cccc(C(F)(F)F)c2)CC1	?	28µM*	i	-96%	-4	7%
O=C(Cn1cc(S(=O)(=O)Cc2ccccc2F)c2ccccc21)Nc1ccc(F)c(Cl)c1	?	·	·	-62%	-9	-13%
CCn1c(N)c(C(=O)Nc2ccccc2C(=O)OC)sc1=S	3%	10%	i	0%	-1	0%
CN(C)CC1CCC/C(=C/c2ccc(Cl)cc2)C1=O (configuration not stated)	?	?	12µM*	-4%	-3	3%
CN(/N=C/c1ccccc1Cl)c1ncc(Cl)cc1C(F)(F)F	0%	21%	i	-13%	0	4%
Cc1c(CN2CCC(C(=O)Nc3cccc(-c4cccc(Cl)c4)c3)CC2)cnn1C	?	·	?	-95%	-1	-7%
CC(=O)c1ccc(-n2c(-c3cc(-c4ccsc4)n[nH]3)n[nH]c2=S)cc1	6%	1%	i	-3%	-10	3%
COc1ccc(C(CCNC(C)c2ccccc2)c2ccc(F)cc2)cc1 (configuration not stated)	13µM*	28µM*	?	-73%	-1	0%
COc1ccc(/C=N/NC(=S)Nc2cc(C(F)(F)F)ccc2Cl)cc1	9%	-26%	i	0.63µM*	-3	-3%
